Data: PubChem BioAssay (Tox21)
“And” between values parts separate entries of the source, which are not always exact repeats. Equal entries are not always repeated. Records with an inconclusive call do not appear. A call without a number means that no potency is given here. Some structures have more than one record in an assay (separate samples or runs), and their calls can disagree. The source made the active and inactive calls. Unless noted, calls come from the whole dose curve; as a rule, active = well fitted curve in the direction sought with a large enough effect in the repeat runs; inconclusive = weak or mixed curves; inactive = no such curve, though single readings can be large; an effect the other way counts as inactive or inconclusive.

Columns and labels:
[1] = qHTS assay to identify small molecule antagonists of the peroxisome proliferator-activated receptor delta (PPARd) signaling pathway - cell viability counter screen (AID 743213); note: nearly all actives have a fitted effect of over 50% in size; note: potency is the fitted concentration of half-maximal effect
Method in brief: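 PPARd-bla HEK293H cells (3000/well) got compound plus 300 nM L165041 agonist for 17 h at 37 C. Viability in the same wells came from CellTiter-Glo luminescence after 30 min at room temperature.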

[2] = target: Peroxisome proliferator-activated receptor delta (Homo sapiens) (UniProt Q03181); experiment: qHTS assay to identify small molecule antagonists of the peroxisome proliferator-activated receptor delta (PPARd) signaling pathway (AID 743215; active = well fitted inhibition curve with a large enough effect in the signal ratio in the repeat runs, not every such curve was filed as active; the % refers to the signal ratio;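 note: cells stimulated with agonist L165041 at 300 nM final during compound exposure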; note: potency is the fitted concentration of half-maximal effect)
Method in brief: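 Cells: HEK293H with a UAS-driven beta-lactamase reporter responsive to PPARd. Compounds were co-added with L165041 (300 nM, final) and incubated 17 h at 37 C before a 2 h room-temperature FRET substrate step and fluorescence reading.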

[3] = target: Bile acid receptor (Homo sapiens) (UniProt Q96RI1); experiment: qHTS assay to identify small molecule antagonists of the farnesoid-X-receptor (FXR) signaling pathway (AID 743217; active = well fitted inhibition curve with a large enough effect in the signal ratio in the repeat runs, not every such curve was filed as active; the % refers to the signal ratio; note: potency is the fitted concentration of half-maximal effect)
Method in brief: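 Cells carrying a UAS-driven beta-lactamase reporter (GeneBLAzer FXR-UAS-bla HEK 293T) were plated and rested 5 h at 37 °C. Compounds in DMSO were added alongside chenodeoxycholic acid agonist at 50 uM final and left 16 h at 37 °C before FRET substrate readout.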

[4] = qHTS assay to identify small molecule agonists of the farnesoid-X-receptor (FXR) signaling pathway - cell viability counter screen (AID 743218); note: nearly all actives have a fitted effect of over 45% in size; note: potency is the fitted concentration of half-maximal effect
Method in brief: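 Cells were seeded, left 5 h at 37 C and 5% CO2, then dosed with compound in DMSO for 16 h. After the beta-lactamase FRET read, CellTiter-Glo was added and luminescence measured 30 min later.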

[5] = target: Bile acid receptor (Homo sapiens) (UniProt Q96RI1); experiment: qHTS assay to identify small molecule agonists of the farnesoid-X-receptor (FXR) signaling pathway (AID 743220; active = well fitted activation curve with a large enough effect in the signal ratio in the repeat runs, not every such curve was filed as active; the % refers to the signal ratio)
Method in brief: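 FXR-UAS-bla HEK 293T cells carrying a UAS-driven beta-lactamase reporter were plated for 5 h at 37C/5% CO2, then exposed to DMSO-dissolved Tox21 10K compounds for 16 h at 37C. A LiveBLAzer B/G FRET substrate was loaded for 2 h at room temperature before fluorescence reading.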

[6] = qHTS assay to identify small molecule antagonists of the farnesoid-X-receptor (FXR) signaling pathway - cell viability counter screen (AID 743221; active = well fitted cell-killing curve with a large enough effect in the repeat runs, not every such curve was filed as active; note: nearly all actives have a fitted effect of over 50% in size; note: potency is the fitted concentration of half-maximal effect)
Method in brief: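 HEK 293T FXR-bla cells, 5 h pre-incubation; compound + CDCA 50 uM final, 16 h, 37 C; beta-lactamase FRET read first, then CellTiter-Glo luminescence, 30 min RT.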

[7] = target: Vitamin D3 receptor (Homo sapiens) (UniProt P11473); experiment: qHTS assay to identify small molecule antagonists of the vitamin D receptor (VDR) signaling pathway (AID 743223; active = well fitted inhibition curve with a large enough effect in the signal ratio in the repeat runs, not every such curve was filed as active; the % refers to the signal ratio)
Method in brief: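 Beta-lactamase reporter read-out: FRET substrate fluorescence after 2 h at room temperature, following 16 h exposure of VDR-bla cells to test compound plus 3 nM (final) 1alpha,25-dihydroxyvitamin D3 agonist at 37C.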

[8] = target: Vitamin D3 receptor (Homo sapiens) (UniProt P11473); experiment: qHTS assay to identify small molecule agonists of the vitamin D receptor (VDR) signaling pathway (AID 743222; calls by dose curve)
Method in brief: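 Cells carrying a VDR-driven beta-lactamase reporter are seeded at 2,000 per well and rested 4 h. Compounds in DMSO are added for 16 h at 37C, and FRET substrate fluorescence is measured after 2 h at room temperature.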

[9] = target: Peroxisome proliferator-activated receptor delta (Homo sapiens) (UniProt Q03181); experiment: qHTS assay to identify small molecule agonists of the peroxisome proliferator-activated receptor delta (PPARd) signaling pathway (AID 743212; calls by dose curve)
Method in brief: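 Beta-lactamase reporter readout: a ratiometric FRET signal from the LiveBLAzer substrate after 2 h at room temperature. Compound exposure at 37 °C in PPARδ-bla HEK293H cells driven by an upstream activator sequence.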

Chain of Bile acid receptor (Homo sapiens) (Q96RI1 whole entry, looked up): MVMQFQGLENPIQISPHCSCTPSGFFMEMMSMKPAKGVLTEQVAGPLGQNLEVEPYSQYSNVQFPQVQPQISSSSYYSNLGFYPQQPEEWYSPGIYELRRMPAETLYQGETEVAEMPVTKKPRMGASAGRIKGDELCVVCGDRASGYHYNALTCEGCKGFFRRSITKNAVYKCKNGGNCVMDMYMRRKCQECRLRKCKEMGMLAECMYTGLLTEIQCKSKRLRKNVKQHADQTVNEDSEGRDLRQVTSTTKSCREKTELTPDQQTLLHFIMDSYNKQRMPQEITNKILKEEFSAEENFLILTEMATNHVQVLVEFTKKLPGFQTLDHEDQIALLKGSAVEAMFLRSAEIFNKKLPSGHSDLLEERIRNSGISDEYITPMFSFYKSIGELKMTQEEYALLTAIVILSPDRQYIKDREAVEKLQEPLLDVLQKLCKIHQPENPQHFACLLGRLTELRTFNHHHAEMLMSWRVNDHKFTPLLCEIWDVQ
Chain of Peroxisome proliferator-activated receptor delta (Homo sapiens) (Q03181 whole entry, looked up): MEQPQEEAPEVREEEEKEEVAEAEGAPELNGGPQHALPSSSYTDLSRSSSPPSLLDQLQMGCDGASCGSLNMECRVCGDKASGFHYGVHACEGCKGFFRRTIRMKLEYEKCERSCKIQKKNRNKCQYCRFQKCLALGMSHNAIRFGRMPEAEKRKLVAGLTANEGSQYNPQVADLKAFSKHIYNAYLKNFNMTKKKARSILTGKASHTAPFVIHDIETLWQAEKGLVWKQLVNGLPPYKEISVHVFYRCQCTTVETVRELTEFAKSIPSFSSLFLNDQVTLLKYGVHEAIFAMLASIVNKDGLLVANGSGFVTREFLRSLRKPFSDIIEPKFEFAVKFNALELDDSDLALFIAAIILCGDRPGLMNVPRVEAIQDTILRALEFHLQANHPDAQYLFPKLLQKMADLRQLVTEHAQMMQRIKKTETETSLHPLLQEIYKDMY
Chain of Vitamin D3 receptor (Homo sapiens) (P11473 whole entry, looked up): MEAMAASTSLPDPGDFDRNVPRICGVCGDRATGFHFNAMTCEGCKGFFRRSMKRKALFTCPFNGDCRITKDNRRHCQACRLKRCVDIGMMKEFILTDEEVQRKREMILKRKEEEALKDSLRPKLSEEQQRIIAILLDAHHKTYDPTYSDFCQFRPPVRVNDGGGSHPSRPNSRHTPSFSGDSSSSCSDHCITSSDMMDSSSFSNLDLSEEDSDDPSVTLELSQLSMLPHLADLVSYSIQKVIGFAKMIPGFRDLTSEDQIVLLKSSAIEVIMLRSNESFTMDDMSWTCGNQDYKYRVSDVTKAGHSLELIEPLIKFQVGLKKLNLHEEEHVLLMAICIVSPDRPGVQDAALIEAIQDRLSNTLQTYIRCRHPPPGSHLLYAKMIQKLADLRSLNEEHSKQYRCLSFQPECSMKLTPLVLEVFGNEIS

| Compound | Potency [1] | Potency [2] | Potency [3] | Potency [4] | Potency [5] | Potency [6] | Potency [7] | Potency [8] | Potency [9] |
| --- | --- | --- | --- | --- | --- | --- | --- | --- | --- |
| CC(C)C(=O)c1c(C(C)C)nn2ccccc12 | inactive | inactive | inactive | inactive | inactive | inactive | inactive |  |  |
| COC(=O)c1cccc(C(=O)OC)c1 | inactive | inactive |  | inactive |  | inactive |  | inactive |  |
| NC(N)=NC(=O)Cc1c(Cl)cccc1Cl | inactive | inactive |  |  |  | inactive | inactive | inactive | inactive |
| Nc1ccc2cc3ccccc3cc2c1 | inactive |  |  | inactive |  | inactive |  |  |  |
| CC(C)(C)NCC(O)c1cc(O)cc(O)c1 (centres undefined) | inactive |  |  |  |  | inactive |  |  |  |
| CC(=O)Nc1ccc(C(=O)CCl)cc1 | inactive and 43.6 µM (active) | inactive | inactive | inactive and 54.9 µM (active) |  | inactive |  | inactive |  |
| O=C(Cl)c1cccc(C(=O)Cl)c1 | inactive | inactive |  | inactive |  | inactive |  | inactive | inactive |
| Oc1c(Cl)cc(Cl)c(Cl)c1Cc1c(O)c(Cl)cc(Cl)c1Cl | 38.8 µM (active) and 24.5 µM (active) |  |  | 21.8 µM (active) and 24.5 µM (active) | inactive | 48.9 µM (active) |  |  |  |
| CC(COc1ccccc1)N(CCCl)Cc1ccccc1 (centres undefined) | inactive | inactive |  | 49 µM (active) and inactive |  | inactive |  | inactive |  |
| CCCC(=O)c1ccccc1 |  | inactive |  | inactive |  | inactive | inactive | inactive |  |
| CCOc1ccccc1C(N)=O | inactive | inactive | inactive | inactive | inactive | inactive |  | inactive |  |
| N[C@@H]1CONC1=O | inactive |  | inactive | inactive | inactive | inactive |  | inactive |  |
| C1COC(NC(C2CC2)C2CC2)=N1 | inactive | inactive |  | inactive |  | inactive |  |  |  |
| Cc1cc(OCCOCC[N+](C)(C)Cc2ccccc2)ccc1C(C)(C)CC(C)(C)C | 19.4 µM (active) |  | 54.6 µM (active) | 17.3 µM (active) and 18.8 µM (active) | inactive | 54.6 µM (active) and 29.8 µM (active) |  |  |  |
| CC1COC(=O)O1 (centres undefined) | inactive |  | inactive | inactive | inactive | inactive |  | inactive | inactive |
| O=c1n(CC2CO2)c(=O)n(CC2CO2)c(=O)n1CC1CO1 (centres undefined) | inactive |  |  |  |  | inactive |  | inactive |  |
| CC(C)CCOC(=O)c1ccc(N(C)C)cc1 | inactive | inactive |  | inactive |  | inactive |  | inactive | inactive |
| C=CC(=O)OCCCCCCOC(=O)C=C | inactive |  | inactive | inactive |  | inactive |  |  |  |
| CCCCCC(=O)O[C@]1(C(C)=O)CC[C@H]2[C@@H]3CCC4=CC(=O)CC[C@]4(C)[C@H]3CC[C@@]21C |  |  |  | 43.4 µM (active) |  |  |  |  |  |
| O=C(Nc1ccccc1SSc1ccccc1NC(=O)c1ccccc1)c1ccccc1 | 12.4 µM (active) and 11 µM (active) |  |  | inactive |  | inactive |  |  |  |
| O=Cc1ccc(Cl)cc1 | inactive | inactive |  | inactive |  | inactive | inactive | inactive |  |
| c1ccc2n[nH]nc2c1 | inactive and 38.9 µM (active) | inactive |  | inactive |  | inactive |  |  |  |
| C=CS(=O)(=O)O | inactive | inactive |  | inactive | inactive | inactive |  | inactive |  |
| CCCCOCCOC(=O)c1ccccc1C(=O)OCCOCCCC | 42.7 µM (active) and inactive | inactive |  | inactive | inactive | inactive | inactive | inactive |  |
| Oc1c(Cl)cc(Cl)cc1Sc1cc(Cl)cc(Cl)c1O | 49.1 µM (active) and 19.5 µM (active) | 21.9 µM (active) and 17.4 µM (active) and inactive |  | 15.5 µM (active) | inactive | 27.6 µM (active) |  | inactive | inactive |
| O=C1CC2(CCCC2)CC(=O)N1CCCCN1CCN(c2ncccn2)CC1 | inactive |  | inactive | 24.5 µM (active) and inactive | inactive | inactive |  | inactive |  |
| O=C1NCC2(CCN(CCc3ccccc3)CC2)O1 | inactive |  |  | inactive |  | inactive |  |  |  |
| CCN1CCCC1CNC(=O)c1cc(S(=O)(=O)CC)c(N)cc1OC (centres undefined) | inactive | inactive |  | inactive |  | inactive | inactive | inactive | inactive |
| C=C(C)C(=O)O | inactive | inactive |  | inactive |  | inactive | inactive | inactive | inactive |
| COC(=O)/C=C/c1ccccc1 | inactive | inactive |  | inactive |  | inactive |  | inactive | inactive |
